Hit rate of the full screen: of about 2,400 compounds, about 360 (15%) were called active. Only a sample is shown. Potency and affinity values are given separately. Values without a mark were called inactive.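 The calls were made as follows: active = viability falls under 70% at one or more tested concentrations, taken as toxicity; inactive = viability stays over 70% at every dose.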
assay: HeLa cell cytotoxicity, dose response, cytotoxicity control for MgcRacGAP inhibitor project (AID 624300); conditions: CellTiter-Glo luminescence, 24 h; series mostly up to 100 µM; viability: at the top concentration;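 also: 100% = median of untreated control wells on the same plate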

| Compound | viability |
| --- | --- |
| O=c1[nH]c2ccccc2nc1/C=C/c1ccc(O)cc1 | 88.1% |
| COc1cc(/C=N/n2c(C)nc3ccccc3c2=O)ccc1O | 102% |
| COc1cc(/C=C/c2nc3ccccc3c(=O)[nH]2)ccc1O | 83.4% |
| C=CCn1c(N/N=C/c2ccc(O)cc2)nc2ccccc2c1=O | 93.4% |
| COc1cc(/C=C/c2ccc3cccc(O)c3n2)ccc1O | 100% [at 25 µM] |
| COc1cc(/C=N/NC(=O)c2cc(-c3ccccc3OC(C)C)nc3ccccc23)ccc1O | 106% |
| CCCc1nc2ccccc2c(=O)n1/N=C/c1ccc(O)c(O)c1 | 80.7% |
| O=C(CN1CCN(c2ccc(O)cc2)CC1)NCC(=O)Nc1ccc(F)c(F)c1F | 112% |
| Cc1cccc(Nc2n[nH]c(=S)s2)c1C | 95.3% |
| CN1CCN(CCCNCc2cn(CCC#N)c3ccccc23)CC1 | 95.5% |
| COc1ccc(NC2CCCN(C(=O)CCc3cccc(F)c3)C2)cc1 (stereo not given) | 101% |
| COc1cc(C)c(N)cc1C(C)C | 105% |
| CCOC(=O)c1[nH]c2cc(OC)c(OC)cc2c1N | 106% |
| COc1ccc(N2CCN(C(C)C(=O)N3CCCC3)CC2)cc1 (stereo not given) | 97% |
| CC(=O)N1CCN(CC(O)COc2ccc(Br)cc2)CC1 (stereo not given) | 104% |
| O=C1C2C3C=CC(CC3)C2C(=O)N1/N=C/c1ccc(O)c(O)c1 (stereo not given) | 98.9% |
| CCOC(=O)c1[nH]c2ccccc2c1NC(=S)Nc1cccc(C)c1 | 103% |
| COc1ccc(NCc2cc3cc(OC)ccc3[nH]c2=O)cc1 | 83.8% |
| COc1ccc(OC(=O)COc2ccc(C)cc2)cc1 | 99.3% |
| COc1ccc(OC(=O)COc2cc(C)ccc2C)cc1 | 105% |

| Compound | viability |
| --- | --- |
| Nc1c(Cl)ncnc1NCCc1ccc(O)cc1 | 92.8% |
| CCOC(=O)/C(C#N)=C1\C(=O)N(Cc2ccccc2)c2ccccc21 | 95% |
| COc1ccc(CN2CCN(Cc3c[nH]c4ccccc34)CC2)c(OC)c1 | 82.3% |
| COc1ccc(OC)c(CN2CCN(Cc3cccc4ccccc34)CC2)c1 | 87.5% |
| CCOC(=O)N/N=C/c1ccc(N2CCOCC2)s1 | 92.2% |
| Nc1ccc2nc(N)sc2c1 | 105% |
| Nc1ccc(-c2nc3ccc(N)cc3o2)cc1 | 91.5% |
| COc1ccccc1CNC(=O)C[C@@H]1C[C@H]2c3cc(N(C)C)ccc3O[C@H]2[C@H](CO)O1 | 105% |
| COc1cc(N2C(=O)C=CC2=O)ccc1N1C(=O)C=CC1=O | 106% |
| COc1ccc(NC2CCCN(C(=O)C3(C)CCCCC3)C2)cc1 (stereo not given) | 100% |
| COc1cc(CN2CCN(C(=O)c3cccc4ccccc34)CC2)cc(OC)c1OC | 96.3% |
| O=C(N/C(=C\c1ccc(O)cc1)C(=O)N1CCCCC1)c1ccccc1 | 102% |
| S=c1[nH]nc(-c2ccncc2)n1/N=C/C=C/c1ccccc1 | 109% |
| COc1cccc(OC)c1OCCCN1CCOCC1 | 103% |
| CCC(=O)Nc1ccc(Nc2ccccc2)cc1 | 118% |
| CCOC(=O)c1[nH]c2ccccc2c1NC(=S)Nc1ccccc1 | 103% |
| COc1cccc2[nH]c(C(=O)NN)c(N)c12 | 90.4% |
| CC1CN(CCOCCOc2ccccc2-c2ccccc2)CC(C)O1 (stereo not given) | 87.1% |
| O=C1C(Cl)=C(NC(=O)c2ccccc2)C(=O)C(Cl)=C1NC(=O)c1ccccc1 | 106% |
| O=C1c2ccccc2NC(c2ccc(O)cc2)N1/N=C/c1ccc(O)cc1 (stereo not given) | 100% |

| Compound | viability |
| --- | --- |
| COc1ccc(NC2CCCN(C(=O)c3ccccc3C(F)(F)F)C2)cc1 (stereo not given) | 94.8% |
| COC(=O)c1cc(NCc2c(F)cccc2Cl)ccc1N1CCOCC1 | 106% |
| COc1ccc2[nH]c3c(=O)n(Cc4ccc(C(=O)N5CCC(C(N)=O)CC5)cc4)c(=S)[nH]c3c2c1 | 80.8% |
| CCOC(=O)c1[nH]c2ccc(OC)cc2c1NC(=O)c1ccccc1C(=O)O | 83.2% |
| COc1ccc(C=Nc2ccc3[nH]ncc3c2)c(O)c1 | 101% |
| COc1ccc2[nH]c3c(=O)n(CCCCC(=O)N4CCC(C(N)=O)CC4)c(=S)[nH]c3c2c1 | 109% |
| CCOC(=O)C1CCN(C2=NC(=O)/C(=C/c3ccc(O)cc3)S2)CC1 | 96.4% |
| c1ccc(-c2ccccc2OCCOCCN2CCOCC2)cc1 | 85.7% |
| COc1cc(NC(C)CCCNC(C)C)c2ncccc2c1OC (stereo not given) | 93.5% |
| C=CCc1cc(OC)ccc1OCCN1CC(C)OC(C)C1 (stereo not given) | 95.6% |
| Cc1cc(O)ccc1NC(=O)c1ccccc1 | 94% |
| O=C(Cc1coc2cc(O)ccc12)N1CCN(S(=O)(=O)c2ccc(Br)cc2)CC1 | 90.8% |
| S=C(NCCN1CCOCC1)Nc1ccc(Nc2ccccc2)cc1 | 97.8% |
| CCN(Cc1ccccc1)C1CCN(Cc2ccc(SC)cc2)CC1 | 97.6% |
| COc1ccc(CN2CCN(Cc3ccccc3F)CC2)c(OC)c1 | 92.1% |
| CC1CCCCN1CC(=O)Nc1ccc(N2CCCCCC2)cc1 (stereo not given) | 105% |
| CC(=O)N1CCN(c2ccc(NCc3cccs3)cc2)CC1 | 104% |
| Oc1ccc(/C=N/NC(=S)N2CCOCC2)cc1 | 107% |
| Cc1c(NC(=S)N/N=C/c2ccc(O)cc2)c(=O)n(-c2ccccc2)n1C | 90.6% |
| COc1cc(CN2CCN(C(=O)CC(C)C)CC2)cc(OC)c1O | 91.8% |

Reference: PubChem BioAssay AID624300 (Southern Research Specialized Biocontainment Screening …, 2012)
